Dicer processing – blocks human Dicer maturation of pre-miR-21 | Q9UPY3 | cat-ELCCA pre-miR-21 Dicer processing, chemiluminescence; stronger effect = higher value | z-score at 25 µM | 6% of 47,000 active | AID 1347074; in the data active = z-score above about 3, passing the limit was not always enough;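 note: higher signal means more uncleaved substrate so more Dicer inhibition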
Large screens that a line does not name were inactive. Shown is part of a subset that was picked to be rich in hits.

CSC1=NCC(=O)N1CCc1c[nH]c2ccccc12	none
Cn1c(-c2ccccc2)cccc1=O	Dicer processing 3.8
Cc1ccc(C2=NN3C(C2)c2cc(Br)ccc2OC3c2ccncc2)s1 (centres undefined)	Dicer processing 4.3
N#Cc1ccc(Sc2cccs2)c([N+](=O)[O-])c1	none
CC1CN=C(N(C(=O)Nc2cccc(Cl)c2)c2ccc(Cl)cc2)S1 (centres undefined)	none
CC(=O)n1c2ccccc2c2nc(Nc3ccccc3)sc21	none
S=c1[nH]nc(-c2cccc3ccccc23)n1Cc1ccco1	none
COc1cc(C(=O)Nc2ccc3n[nH]nc3c2)cc(OC)c1OC	none
O=C(O[C@@H]1CSSC[C@H]1OC(=O)c1ccccc1)c1ccccc1	none
Cn1c(SCC(=O)Nc2ccccc2)nnc1SCC(=O)Nc1ccccc1	none
C=CCOc1ccc(C(=O)N(Cc2ccc(OC)c(OC)c2)C2CCS(=O)(=O)C2)cc1 (centres undefined)	none
CSCCC(NS(=O)(=O)c1cc(C(F)(F)F)cc(C(F)(F)F)c1)C(=O)NNC(=O)c1ccc(Cl)cc1 (centres undefined)	none
CC(CO)(CO)NC(=S)Nc1ccc(F)cc1	Dicer processing 5.78
CCOC(=O)c1sc(S(=O)(=O)Cc2ccccc2)c2c1CC(C)(C)CC2=O	none
CC1CCc2c(ccc3c4c(ccc23)C(=O)C(C)CC4)C1=O (centres undefined)	none
Cc1n[nH]c(=O)nc1NCC1CCCO1 (centres undefined)	Dicer processing 5.8
ONC(=Nc1ccccc1)c1cccc(Cl)c1	none
O=c1c(Cc2ccccc2)c(O)c2cccc3c2n1CCC3	none
COc1ccc(/C=C2/NC(=S)NC2=O)c(Cl)c1OC	none
OCCN(CCO)c1ncnc2c1sc1nc(N3CCOCC3)c3c(c12)CCCC3	none
Cc1csc(NC(=O)Nc2ccc(C(F)(F)F)cc2)c1Cl	none
CCCCCOC(=O)C1=C(C)NC2=C(C(=O)CCC2)C1c1ccc(O)c(OC)c1 (centres undefined)	none
CC1=C(C)CC2C(=O)N(c3ccc(Oc4ccc(Cl)cc4)cc3)C(=O)C2C1 (centres undefined)	Dicer processing 3.34
CSc1ccc(C2C3=C(Nc4c2c(=O)[nH]c(=O)n4C)c2ccccc2C3=O)cc1 (centres undefined)	none
O=C1NC2NC(=O)N(c3ccccc3)C2N1 (centres undefined)	none
COC(=O)Cc1c(C(=O)OC)nnn1-c1ccc(Cl)cc1	none
COc1ccc(-c2cc(=O)c3ccccc3o2)cc1	none
CN(C)/C=N/C(=S)Nc1cccc(F)c1	none
O=C1c2ccccc2-c2c1c1ccccc1c(=O)n2CC1CC1	none
CSc1ccccc1NC(=O)CSc1nc(-c2ccco2)cc(C(F)(F)F)n1	none
CC(C)c1ccc(C2CN=NC23CSc2ccccc2C3=O)cc1 (centres undefined)	none
COC(=O)C(C(=O)Nc1cc(C)on1)C1CCCC1 (centres undefined)	none
O=C(c1cccc2c1-c1ccccc1C2)N1CCOCC1	none
Cc1ccc(C2C3=C(CC(C)(C)CC3=O)NC3=C2C(=O)CC(C)(C)C3)cc1	Dicer processing 4.6
Cc1ccc2nc(Cc3ccc(N)cc3)oc2c1	none
Cc1ccc2ncc(NC(=O)c3ccc(Cl)cc3)c(=O)n2c1	none
C#CCOC(=O)Nc1cnc(OCC)c(C(F)(F)F)c1	none
COC(=O)c1sccc1N/N=C(\C#N)S(=O)(=O)c1cccs1	none
Cc1cc(C)c2c(n1)sc1c(=O)n(Cc3ccccc3Cl)cnc12	none
O=C(Cn1c(=O)sc2ccccc21)OCc1ccccc1	none
CCOc1ccc2c(c1)C(=O)C(c1cc(=O)c3ccccc3[nH]1)C2=O (centres undefined)	Dicer processing 6.1
O=C1CSC(=Nc2ccc(Cl)cc2)N1Cc1ccco1	none
Cc1ccc2ccc(C(Nc3ccccn3)c3cccs3)c(O)c2n1 (centres undefined)	none
O=C(Cn1c(-c2ccccn2)nc2ccccc21)NCCCn1ccnc1	none
Cc1nnc2n1NC(c1ccc(Cl)cc1)C(C(=O)Nc1ccc(Br)cc1)S2 (centres undefined)	none
COc1ccc(OC)c(NC(=O)CSc2nc3ccccc3nc2N2CCCC2)c1	none
O=C1C(=O)N(CCCN2CCOCC2)C(c2ccco2)/C1=C(\O)c1ccccc1 (centres undefined)	none
CC1SCC(=NOC(=O)c2ccccc2Cl)CS1 (centres undefined)	none
COc1cc(C2Nc3ccccc3-c3cc(C)nn32)ccc1O (centres undefined)	none
CN(C)c1ccc(NC(=O)c2cccs2)cc1	Dicer processing 3.25
Cc1oc(-c2ccccc2)cc1C(=O)/C=C/N(C)C	none
CCOC(=O)C1=C(C)NC2=C(C(=O)CCC2)C1c1cc2c(cc1Br)OCO2 (centres undefined)	none
CCOc1ccccc1C1C(C(=O)OC(C)C)=C(C)NC2=C1C(=O)CCC2 (centres undefined)	none
COC(=O)c1cc(=O)nc(NC(=O)Nc2c(-c3c(Cl)cccc3Cl)noc2C)s1	none
CC1CN(Cc2c(O)ccc3c(=O)c(-c4ccccc4)coc23)CC(C)O1 (centres undefined)	none
COc1ccc(/C=C/c2nc(-c3ccncc3)no2)cc1OC	none
Cc1ccc(CSC2=NCCCN2)cc1	none
COc1ccc(-c2nc(-c3ccccc3)no2)cc1OC	none
CC(C)Cn1c(=O)oc2ccccc21	none
CCc1ccc(C2c3c(oc4ccccc4c3=O)C(=O)N2c2nncs2)cc1 (centres undefined)	none
Cc1cccc2[nH]c(-c3ccccc3)nc12	none
Cc1c(S(=O)(=O)c2ccc(Cl)cc2)cnc2cc(C(C)(C)C)nn12	none
Cc1cc(C)c2c(c1)-c1cc(C)nn1C(c1ccc(O)c(O)c1)N2 (centres undefined)	Dicer processing 8.6
CCOC(=O)Cn1c(=O)n(-c2ccc(Cl)cc2)c(=O)c2cc(-c3ccccc3)sc21	none
Cc1c(NS(=O)(=O)c2cn(C)cn2)c(=O)n(-c2ccccc2)n1C	Dicer processing 6
O=C1CCC(=O)N1CNc1ccc(Cl)cc1	Dicer processing 4
Cc1ccc(C2C3=C(Nc4c2c(=O)n(C)c(=O)n4C)c2ccccc2C3=O)cc1 (centres undefined)	none
Cc1onc(-c2ccccc2)c1C(=O)Nc1sc2c(c1C#N)CCC(C)C2 (centres undefined)	Dicer processing 4.7
O=C(NO)c1csc(-c2cccnc2)n1	none
Cn1c(=O)c2c(nc(Cl)n2CC(O)CO)n(C)c1=O (centres undefined)	none
COc1cccc(Cn2c(-c3nonc3N)nc3ccccc32)c1	Dicer processing 4.2
COC(=O)[C@H]1OC(O)[C@H](O)[C@@H](O)[C@H]1O (some centres undefined)	Dicer processing 5.77
Cc1ccc(O)c(C2Nc3c(C)cccc3-c3cc(C)nn32)c1 (centres undefined)	Dicer processing 5.7
Cc1ccc(N2C(=O)C3C4C=CC(CO)(O4)C3C2=O)cc1Br (centres undefined)	none
O=c1c(=CNc2ccccc2)c(=O)c2cccc3cccc1c32	none
O=S(=O)(NCCc1ccccn1)c1ccc(-c2ccccn2)s1	none
CC1(C)Cc2c(c(N3CCOCC3)nc3sc4c(NCCCO)ncnc4c23)CO1	none
O=C1OC(c2cccnc2Sc2ccc(Cl)cc2)=N/C1=C\c1ccc(C(F)(F)F)cc1	none
N#C/C(=C\Nc1ccc(F)cc1)C(=O)C1CC1	none
CCOC(=S)Nc1cccc2ccccc12	none
Cc1sc2nc(C)n(N)c(=O)c2c1C	none
CC1CCC(C(C)C)C(N(Cc2ccccc2)C(=O)c2cccs2)C1 (centres undefined)	none
COCc1cc(=O)n2[nH]c(-c3ccc(OC)cc3)cc2n1	none
Cn1c(SCc2cccc(C#N)c2)nnc1C(F)(F)F	none
CN(C)/C=N/S(=O)(=O)c1ccc(-n2nc(C(F)(F)F)cc2-c2cccs2)cc1	none
Nc1c(C(=O)NCc2ccco2)sc2nc(-c3ccncc3)ccc12	none
CSCCC(NC(=O)c1ccc(C(F)(F)F)cc1)c1n[nH]c(=S)n1C (centres undefined)	none
Cc1ccc(CNCc2ccc3c(c2)OCO3)cc1	none
CN1CCN(c2nc3c(c(=O)n(C)c(=O)n3C)n2Cc2ccccc2Cl)CC1	Dicer processing 4.21
COc1ccc(N=C(NO)c2ccccc2)cc1Cl	Dicer processing 3.11
CCOC(=O)C(NC(C)=O)(Nc1ccccc1C)C(F)(F)F (centres undefined)	none

Screening results as filed in PubChem BioAssay.
